Shown are actives, neighbours in structure and some others; about 21% of the full set was active somewhere.
AMA1-RON2 inh = qHTS for Inhibitors of AMA1-RON; Towards Development of Antimalarial Drug Lead: Primary Screen; Plasmodium falciparum AMA1 (3D7) - RON2 peptide interaction; AlphaScreen AMA1-biotinylated RON2 peptide binding; Potency, µM (series often up to 58.2 µM), inactives show at the highest dose activity change, negative = inhibition, actives largely listed as inhibitors; 360,000 compounds, 0.2% hits;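 also: potency is read from the fitted curve at half-maximal effect; 0% = vehicle wells and -100% = peptide control; nearly all actives have a fitted effect of over 45% in size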
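AMA1 (3D7) with his tag at 25 nM final met compounds first, then biotinylated RON2 peptide at 25 nM; detection used donor plus acceptor beads, 10 µg/mL apiece, read by AlphaScreen after 30 min at room temperature.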
HCV inhibitor = qHTS Assay for Inhibitors of Hepatitis C Virus (HCV); Huh7.5.1 HCVcc-Cre infection, luciferase reporter, 44 h; Potency, µM (titrated, usually from 41.8 µM), for the others: at the top dose activity change, negative = inhibition, actives largely listed as inhibitors; 340,000 compounds, 3.4% hits; also: potency is read from the fitted curve at half-maximal effect; % is scaled to controls: 0 for no effect and ±100 for the full control effect
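1,000 cells/well; 4 h culture; + compound; + HCVcc-Cre (~0.5 moi); 44 h; luciferase substrate, RT 15 min; read 15 sec.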
Shiga toxin inh = A qHTS for Small Molecule Inhibitors of Shiga Toxin. Vero cells, Shiga toxin protein synthesis inhibition reporter. inhibition, % at 38.7 µM. 290,000 compounds, 9.2% hits. AID 2315, 2010; in the data active = inhibition mostly above about 28%, no sharp cut-off; inactive = mostly below about 43%; also: 0% is about no effect
Pf growth 96h = Primary qHTS for delayed death inhibitors of the malarial parasite plastid, 96 hour incubation. Potency, µM (top dose mostly 28.7 µM), for inactives: at the highest dose activity change, negative = inhibition, usual class: inhibitors. P. falciparum luciferase reporter growth, 96 h. AID 504834, 2011. 320,000 compounds, 6.9% hits; also: potency is read from the fitted curve at half-maximal effect; % is scaled to controls: 0 for no effect and ±100 for the full control effect
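96 h incubation, 37 C, 5% CO2, of luciferase-reporter P. falciparum-infected RBCs (2% hematocrit, 0.05% parasitemia final) with test compounds; endpoint luminescence.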
Cycloheximide cs = Cycloheximide Counterscreen for Small Molecule Inhibitors of Shiga Toxin; cell reporter, cycloheximide protein synthesis inhibition counterscreen; max response, %; 300,000 compounds, 12% hits; AID 2314, 2010; in the data active = max response mostly above about 13%, no sharp cut-off; inactive = mostly below about 14%; also: read at 38.3 µM for the half of the compounds with a filed dose; 0% is about no effect
Pf growth 48h = Primary qHTS for delayed death inhibitors of the malarial parasite plastid, 48 hour incubation. P. falciparum luciferase growth in erythrocytes, 48 h. Potency, µM (highest dose often 28.7 µM), for inactives: top-dose activity change, negative = inhibition, hits mostly inhibitors. 310,000 compounds, 5.9% hits; also: potency is read from the fitted curve at half-maximal effect; % is scaled to controls: 0 for no effect and ±100 for the full control effect
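Luciferase-expressing P. falciparum in infected erythrocytes (2% hematocrit, 0.1% parasitemia final) in RPMI 1640/0.5% Albumax were exposed to compound for 48 hours at 37 C, 5% CO2; growth read as luminescence.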
The depositor's hits bear a star; i = inactive; ? = inconclusive; nt = no result shown; [ ] = dose if it differs, or a comment. Unless noted, calls follow the shape of the dose curve; as a rule, active = well fitted curve in the direction sought with a large enough effect; inconclusive = small, poorly fitted or top-dose-only effect, or another doubt; inactive = no such curve, though single readings can be large; an effect the other way counts as inactive or inconclusive.

SMILES	AMA1-RON2 inh	HCV inhibitor	Shiga toxin inh	Pf growth 96h	Cycloheximide cs	Pf growth 48h
Cc1cc(N2C(=O)C3C4C=CC(C4)C3C2=O)ccc1Br (configuration not stated)	-23%	-6%	-4	12µM*	1	-7%
COc1ccc(-c2noc(CCC(=O)Nc3ccc4c(c3)OCCO4)n2)cc1	6%	?	43*	0.59µM*	23*	15%
COCCNC(=O)CSc1nc(-c2ccccc2)c(-c2ccccc2)o1	0%	?	-29	nt	-4	8.3µM*
Clc1cccc(CN2CCSCC2)c1	-11%	22%	nt	24%	-3	?
Cc1cc(C)c(C)c(S(=O)(=O)N2CCC(C(=O)N(C)Cc3nc4ccccc4c(=O)[nH]3)CC2)c1C	55%[11.6 µM]	16%	nt	nt	nt	nt
Cc1cc(C(=O)N2CCN(c3cc(Cl)ccc3C)CC2)on1	-3%	4%	-2	74%	1	0%
O=C(Nc1ccc(F)cc1)C(c1ccccc1OC(F)(F)F)N1CCN(c2cccc(C(F)(F)F)n2)CC1 (configuration not stated)	1%	nt	nt	nt	nt	nt
CC(=O)c1ccc(S(=O)(=O)N2CCN(C(=O)c3ccc(-n4cncn4)c([N+](=O)[O-])c3)CC2)cc1	-9%	7%	nt	?	nt	-3%
Cc1ccccc1C(=O)Nc1nnc(-c2ccco2)o1	20%	-8%	57*	?	33*	?
CC(O)CN1CC(O)=C(c2nc3ccccc3s2)C1=N (configuration not stated)	2%	9%	21	2%	17*	10%
CC(C)C(=O)Nc1cccc2nsnc12	0%	15%	-6	nt	-2	?
NC(=O)C1CCN(C(=O)Nc2csc3ccccc23)CC1	-7%	17%	-6	8%	1	-1%
COC(=O)c1ccc(COc2ccc3c(C)c(C)c(=O)oc3c2C)o1	12%	9%	65*	nt	15*	?
N#Cc1c(N2CCOCC2)nsc1-c1ccccc1	5%	?	75*	91%	40*	69%
CCc1ccccc1NC(=O)CSc1nc2n[nH]c(C)c2c(=N)n1-c1ccc(OC)cc1	20%	11µM*	-7	32%	-1	?
Cc1noc(C)c1CSc1nc2sc3c(c2c(=O)n1C)CCCC3	-10%	?	-11	1.7µM*	-4	nt
O=C(C1COc2ccccc2O1)N1CCN(c2ccc(C(F)(F)F)cn2)CC1 (configuration not stated)	3%	35%	nt	nt	nt	nt
CNS(=O)(=O)c1cccc(C(=O)OCC(=O)c2cc(C)n(-c3ccc4c(c3)OCO4)c2C)c1	-11%	-24%	28	5.2µM*	36*	nt
COc1ccc(S(=O)(=O)NCC(c2ccc3c(c2)OCO3)N2CCOCC2)cc1 (configuration not stated)	3%	23%	nt	51%	nt	9%
Cc1nc([N+](=O)[O-])cn1-c1ccc(N)cc1	8%	-4%	-11	12µM*	-8	5%
COc1ccc(C=O)cc1COc1ccc2c(c1)OCO2	?	10%	nt	7%	nt	11%
Cc1ccc(Nc2nc(Cl)nc(NC(C)(C)C)n2)cc1	-21%	-13%	60*	186%	54*	41%
Fc1ccc(-n2cc(-c3ccccc3)[n+]3c2SCC3)cc1	-1%	-11%	-6	?	-4	?
O=C(Nc1nnc([C@@H]2C[C@H](O)[C@@H](CO)O2)s1)Nc1ccccc1F	3%	nt	nt	nt	nt	nt
O=[N+]([O-])c1ccc(-c2ccccc2)c([As](=O)(O)O)c1	-8%	-24%	1	2.1µM*	-4	12µM*
Cc1ccc(-c2cn(-c3ccc(OC(F)F)cc3)c3[n+]2CCCCC3)cc1	-2%	-6%	-6	?	7	1.3µM*

Screens: PubChem BioAssay, National Center for Advancing Translational Sciences (NCATS)
